Sm TGR block: qHTS Assay for the Inhibitors of Schistosoma Mansoni Peroxiredoxins | Schistosoma mansoni thioredoxin glutathione reductase (TGR), Q962Y6 | purified TGR, DTNB reduction, TNB absorbance 405 nm | Potency, µM (doses to about 114 µM), inactives show at the top dose activity change, negative = inhibition, hits mostly inhibitors | 3% of 360,000 active | AID 485364, 2010; also: nearly all actives have a fitted effect of over 60% in size
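TGR 20 nM + NADPH 100 uM (dispensed conc.), cpd preinc 15 min RT; start with NADPH (500 uM addition) then DTNB (15 mM addition). Kinetic TNB absorbance, 405 nm filter. Four-parameter Hill fit across titration.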
AmpC detergent: qHTS Inhibitors of AmpC Beta-Lactamase (assay with detergent). AID 485294, 2010. Potency, µM (doses to about 114 µM), inactives show at the highest dose activity change, negative = inhibition, actives largely listed as inhibitors. AmpC hydrolysis of nitrocefin, absorbance 480 nm, 0.01% Triton. 0.041% of 370,000 active;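 also: 0% = no-compound wells and -100% = no-enzyme wells; nearly all actives have a fitted effect of over 25% in size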
Target sequence (P00811 whole entry, looked up): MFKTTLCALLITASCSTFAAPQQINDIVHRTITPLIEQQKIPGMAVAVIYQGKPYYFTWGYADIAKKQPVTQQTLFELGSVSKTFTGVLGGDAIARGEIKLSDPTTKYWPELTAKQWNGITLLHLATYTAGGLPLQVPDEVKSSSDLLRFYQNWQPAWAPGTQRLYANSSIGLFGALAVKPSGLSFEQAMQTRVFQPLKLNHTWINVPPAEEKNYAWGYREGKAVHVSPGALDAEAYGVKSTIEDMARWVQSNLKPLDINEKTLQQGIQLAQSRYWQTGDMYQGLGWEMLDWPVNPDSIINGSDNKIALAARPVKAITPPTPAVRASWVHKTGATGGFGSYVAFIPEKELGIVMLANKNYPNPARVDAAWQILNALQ
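AmpC (5.3 nM in the dispensed reagent) in 20 mM phosphate pH 7.0 with 0.01% (detergent screen) or 0.0001% Triton X-100 was preincubated with compounds for 15 min at room temperature. Nitrocefin was then added from an 800 uM solution, and hydrolysis was followed at 480 nm.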
AmpC inh no detg: qHTS Inhibitors of AmpC Beta-Lactamase (assay without detergent). P00811. AmpC nitrocefin hydrolysis, absorbance 480 nm, 0.0001% Triton. Potency, µM (series often up to 57.1 µM), inactives show at the top dose activity change, negative = inhibition, usual class: inhibitors. 0.52% of 330,000 active. AID 485341, 2010;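 also: plate controls were no compound for no effect and no enzyme for full effect; nearly all actives have a fitted effect of over 20% in size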
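20 mM phosphate pH 7.0 + 0.01% (detergent screen) or 0.0001% Triton X-100; 5.3 nM AmpC reagent; cpd preinc 15 min RT; nitrocefin (800 uM stock) to start; A480 q20 s × 4 min; Activity was normalised to no-enzyme and no-compound control wells.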
The depositor's hits bear a star; ? = inconclusive; . = no result shown; [ ] = remark or other dose. The list is not random: actives were taken first. Their share in the collection is about 3.3%. Calls follow the shape of the dose curve; as a rule, active = well fitted curve in the direction sought with a large enough effect; inconclusive = small, poorly fitted or top-dose-only effect, or another doubt; inactive = no such curve, though single readings can be large; an effect the other way counts as inactive or inconclusive. Unless noted, % is scaled to controls: 0 for no effect and ±100 for the full control effect; potency is read from the fitted curve at half-maximal effect.

SMILES | Sm TGR block | AmpC detergent | AmpC inh no detg
CC1=CCC2C(=O)N(c3ccc4ccccc4n3)C(=O)C2C1 (configuration not stated) | -1% | 0% | 0.14µM*
C=CCNC(=S)Nc1cccc(NC(=S)NCC=C)c1 | ? | -12% | -11%
Cc1ccc(/C=C/C(=O)N2CC(=O)Nc3ccccc32)o1 | 8.9µM* | 1% | 78%
Cc1cc(/C=C2\SC(=S)NC2=O)c(C)n1-c1cccc(O)c1 | -28% | 6% | 18µM*
CSc1nn(CCc2ccncc2)c(=S)s1 | 35µM* | -1% | -6%
COc1ccc(N2C(=O)CC(c3ccccc3)CC2=O)cc1 | 5% | 1% | 1%
O=C1c2ccccc2-c2onc3ccc(NCCCn4ccnc4)c1c23 | 20µM* | 0% | 64%
Cc1ccc(NC(=O)Cn2nc(C)c3nn(-c4ccc(Cl)cc4)c(C)c3c2=O)cc1C | -6% | 8% | .
CCn1ccc2cc(S(=O)(=O)N3CCC(C(=O)NCCc4ccccc4Cl)CC3)ccc21 | 4% | 3% | .
Cc1ccc(S(=O)(=O)Cc2ccc(C(=O)N3CCC(C(N)=O)CC3)o2)cc1 | -3% | 4% | 0%
O=S(=O)(c1ccc(Cl)cc1)c1nc(-c2ccccc2Br)oc1N1CCOCC1 | 5% | 1% | .
C(=C\c1ccco1)/c1nc2ccccc2[nH]1 | 3.2µM* | -2% | -46%
CCOc1ccc(-c2nnc(SCC(=O)NCc3ccccc3)o2)cc1 | -3% | 22% | .
COc1ccc(C(=O)/C=C/c2cc(OC)c(O)c(OC)c2)c(F)c1 | 50µM* | 13% | -38%
C[n+]1ccccc1/C=C/c1ccc(C#N)cc1 | 45µM* | -15% | -19%
COc1ccc(OC)c(CCNC(=O)CCCn2c(=O)c3cccn3c3ccccc32)c1 | -2% | 7% | .
CC1CCN(C(=O)c2ccc(S(=O)(=O)Cc3cccc(F)c3)c([N+](=O)[O-])c2)CC1 | 3.5µM* | -3% | -13%
O=C(Nc1cccc(C(=O)N2CCN(c3ccc(F)cc3)CC2)c1)c1nsc2ccccc12 | 10% | 17% | .
Cc1coc2c1C(=O)C(=O)c1c-2ccc2c(C)cccc12 | 8.9µM* | -1% | -59%
CCOC(=O)/C(C(C)=O)=C1\OC(=O)c2ccccc21 | 20µM* | -16% | -9%
Oc1cccc2cccnc12 | -24% | -6% | -7%
O=c1c(NCCc2ccc(Cl)cc2)nccn1-c1ccccc1 | -9% | 2% | .
CC(C)CN(CCCNC(=O)c1cc(-c2ccc(Br)s2)nc2ccccc12)CC(C)C | 2% | 7% | .
CN(C)C(=O)CN1C(=O)c2cccc3cccc1c23 | 7% | 3% | 6%
S=C(Nc1ccc(-c2nc3ccccc3[nH]2)cc1)Nc1cccnc1 | 11µM* | -6% | -21%
SMILES | Sm TGR block | AmpC detergent | AmpC inh no detg
COc1ccccc1S(=O)(=O)Cc1ccc(C(=O)N2CCN(c3ccccn3)CC2)o1 | 28µM* | -8% | 21%
FC(F)(F)c1nnc2c(Sc3ccccc3)nc3ccccc3n12 | ? | ? | -28%
CCc1ccc2[nH]c(=O)c(C(c3nnnn3CC3CCCO3)N3CCN4CCCC4C3)cc2c1 (configuration not stated) | ? | 2% | 142%
Cc1ccc(Cl)cc1N1C(=O)N(Cc2ccc(C#N)cc2)c2ccccc2S1(=O)=O | 12% | 9% | .
O=C(Nc1cccc(F)c1)[C@H](CSCc1ccccc1)N1Cc2ccccc2C1=O | -8% | -10% | .
COc1ccc(N(CC(=O)NCc2ccccc2Cl)S(=O)(=O)c2c(C)[nH]c(=O)[nH]c2=O)cc1 | -1% | 7% | .
CCCN(CCC)S(=O)(=O)c1ccc(C(=O)N2CCn3c4c(c5cc(C)ccc53)CCCC42)cc1 (configuration not stated) | 7% | 1% | .
CCOC(=O)/C(C)=N/Nc1nc(-c2ccc(NC(C)=O)cc2)cs1 | 11µM* | -6% | -7%
CC1=CC(=O)C2=C(C)CC[C@@H]3[C@H](OC(=O)[C@H]3C)[C@@H]12 | 11% | 4% | -7%
Cc1ccc(-c2noc(-c3ccc(NCc4ccco4)c([N+](=O)[O-])c3)n2)cc1 | 3% | 26% | .
O=C(O)Cc1sc(Nc2cccc3ccccc23)nc1-c1ccccc1 | ? | -1% | -39%
COCCNC(=O)c1ccc(C2SCC(=O)N2Cc2ccco2)cc1 (configuration not stated) | 22µM* | -2% | 7%
Cc1cc(Nc2cccc(Br)c2)n2c(nc3ccccc32)c1C#N | 0% | 0% | .
CCc1cccc(NC(=O)c2cc3c(=O)n(Cc4ccc(OC)cc4)ccc3nc2C)c1 | 4% | -3% | .
CCOc1ccc(Nc2sc(C(=O)c3ccc4c(c3)OCO4)c(N)c2S(=O)(=O)c2ccc(C)cc2)cc1 | 0% | 1% | .
Cn1cc(S(=O)(=O)N2CCN(c3cccc(Cl)c3)CC2)c(=O)n(C)c1=O | 2% | 9% | 41%
CCOC(=O)c1c(C)[nH]c(CCC(=O)Nc2c(Cl)cc(OC)cc2OC)c1C | -16% | -7% | .
CN(C)/C=C/C(=O)c1ccncc1 | -12% | -4% | -8%
Cc1ccc(-c2cccc(CN3CCN(C(C)C)C(CCO)C3)c2)o1 (configuration not stated) | 35µM* | 4% | 19%
CCC(C(=O)Nc1cccc(-c2cn3cccnc3n2)c1)c1ccccc1 (configuration not stated) | 0% | 2% | .
Cn1c2cc(Br)sc2c2cnn(Cc3ccc(F)cc3)c(=O)c21 | 0% | -10% | -11%
Cc1ccc(C)c(C(C)NC(=O)c2ccc(Br)o2)c1 (configuration not stated) | 35µM* | 2% | 4%
N#C/C(=C\c1cc2ccccc2nc1N1CCOCC1)C(=O)Nc1ccc(N2CCOCC2)cc1 | 2% | -15% | -22%
COc1ccccc1NS(=O)(=O)c1ccc2c(c1)OCCO2 | 3% | -2% | -13%
COc1cc(C(=O)NNC(=O)C2CCCC2)cc(OC)c1OC | -1% | -6% | -24%
Cc1ccc(N2CC(NC(=O)C3CCCCC3)CC2=O)cc1C (configuration not stated) | 6% | 1% | .
O=C(OCc1cc(=O)n2nc(-c3cccs3)sc2n1)c1ccc(F)cc1 | 2% | 0% | .
COc1ccc(C(=O)NC(=S)Nc2ccc(S(=O)(=O)Nc3cc(OC)nc(OC)n3)cc2)cc1 | 14µM* | -2% | -44%
Cc1nc2ccccc2n1CCc1nc2c3ccccc3nc(SCc3ccccc3F)n2n1 | -1% | 0% | .
